High-throughput results (PubChem BioAssay)
CYP2C9 inhib: inhibitors of human CYP2C9; CYP2C9 Supersomes, luciferin-H conversion, luminescence; inhibition, % at 5 µM; 96,000 compounds, 20% hits;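 active = blocking of liver enzyme CYP2C9 beyond about 50% at 5 µM, limit read from the data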
CYP2C9 act: activators of human CYP2C9 | P11712 | recombinant CYP2C9, luciferin-H conversion, luminescence; hits give high values; factor 1 = untreated enzyme, 0 = blocked | activation factor at 5 µM | 96,000 compounds, 1.4% hits | AID 1024;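 active = activation factor of 2 or more for CYP2C9 at a 5 µM dose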;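 note: 0 = sulfaphenazole-blocked wells and 1 = vehicle-only wells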
CYP2C19 inh: inhibitors of human CYP2C19; CYP2C19 Supersomes, luciferin-H EGE luminescence, 30 min; inhibition, % at 5 µM; 96,000 compounds, 21% hits; AID 778;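 active = CYP2C19 inhibition above a set limit at 5 µM in the primary screen, cut at about 50% in these data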;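 note: plate controls were negative control wells for no effect and 2.5 mM tranylcypromine positive control for full effect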
CYP2C19 act: increases human CYP2C19 enzyme activity. recombinant CYP2C19, luciferin-H EGE luminescence; hits give high values; 0 = fully inhibited enzyme, 1 = untreated enzyme. activation factor at 5 µM. 96,000 tested, under 10 active. AID 1025;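 active = activation factor of at least 2 at 5 µM in the primary screen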;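 note: 0 = wells with 2.5 mM tranylcypromine and 1 = vehicle-only wells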
Pyk2 oligo antag: blocks oligomerization of human Pyk2 in cells; 99,000 compounds, 0.83% hits; AID 1347419; z-score (the deposit names both 25 µM and 10 µM); Q293 cells, Pyk2 FERM NanoBiT luminescence; hits give low values; Q14289;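 active = Z-score of -3 or lower, scaled per plate to the spread of control and sample wells; inactive = z-score above -3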;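 note: negative z-score means lost luminescence so less FERM oligomerization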
* marks the source's active call; other numbers are inactive results; . = not tested or not shown. Rows were chosen to be rich in hits. Some 28% of all compounds tested hit in one or more screens of this group.

SMILES	CYP2C9 inhib	CYP2C9 act	CYP2C19 inh	CYP2C19 act	Pyk2 oligo antag
COC(=O)C1C(=O)/C(=C(/C)N2CCCC2)C(=O)CC1(C)C (stereo not drawn)	10	0.9	3	1	-0.26
CCC(CC)C(=O)Nc1cccc(C(=O)c2ccccc2)c1	55*	0.4	70*	0.3	-0.98
COc1ccc(C2CC(c3ccc(Cl)cc3)n3nc(N)nc3N2)cc1 (stereo not drawn)	-4	1	38	0.6	.
CCN(CC)S(=O)(=O)c1ccc(NC(=O)c2ccccc2N(C)S(C)(=O)=O)cc1	61*	0.4	6	0.9	-0.28
Cc1cc(-c2cc(N)n(-c3ccccc3)n2)c(C)n1C1CCCC1	38	0.6	34	0.7	-1.9
COc1cc(C(=S)N2CCCC2)ccc1O	-61	1.6	88*	0.1	0.52
O=C(c1ccc2c(c1)OCCO2)C1CCN(S(=O)(=O)c2ccccc2F)CC1	-10	1.1	40	0.6	-2.4
Cc1cc(C)c2c(CC(=O)N(CCC#N)Cc3cccnc3)coc2c1	-25	1.3	51*	0.5	0.83
Cc1cc(C)cc(-n2nnnc2SCC(=O)Nc2cccc(NC(=O)c3ccco3)c2)c1	34	0.7	36	0.6	-1.2
CCC(C)(C)n1nnnc1C(C(C)C)N1CCSCC1 (stereo not drawn)	20	0.8	41	0.6	-0.22
CN1CCN(c2ccccc2NC(=O)c2ccc(OCc3ccccc3)cc2)CC1	40	0.6	48	0.5	0.2
O=C(OCCCCN1C(=O)c2ccccc2C1=O)c1ccc(Br)o1	55*	0.4	49	0.5	3.6
Cc1cccc(N2CCN(C(=O)c3ccncc3)CC2C)c1 (stereo not drawn)	49	0.5	100*	0	0.05
Cc1cn(C(=O)CN2C(=O)c3ccccc3C2=O)c(C)n1	-7	1.1	-11	1.1	0.19
COc1ccc(-c2cc(N)n(S(=O)(=O)c3ccc(F)cc3)n2)cc1OC	95*	0	70*	0.3	.
C=CCn1c(SCc2cccc(C#N)c2)nnc1-c1ccccc1O	39	0.6	100*	0	.
COc1ccccc1N1CCN(C(c2ccccn2)c2nnnn2C2CCCCC2)CC1 (stereo not drawn)	49	0.5	42	0.6	-0.91
Cc1cc(NC(=O)CSc2nnc(C)c(=O)[nH]2)no1	6	0.9	2	1	.
Cc1nc(SCC(=O)NCc2ccco2)[nH]c(=O)c1C	-8	1.1	-17	1.2	-0.36
CCCCC(=O)Nc1ccc(C(=O)NNC(=O)c2ccccc2Br)cc1	2	1	-15	1.2	-0.51
C=CCNCCCCOc1ccc(OCC)cc1	4	1	1	1	-0.16
Cn1c(C(=O)NCC2CCCO2)cc2c(=O)[nH]c3ccccc3c21 (stereo not drawn)	.	.	.	.	-1.3
O=C(N/N=C/C=C/c1ccccc1)C1CC1c1ccccc1 (stereo not drawn)	.	.	.	.	-0.11
COc1ccc(CNc2nc(-c3cccnc3)nn2C(=O)c2cccs2)cc1	.	.	.	.	-0.79
COc1ccccc1C(=O)Nc1ccc(S(=O)(=O)N2CCCC2)cc1	16	0.8	9	0.9	-1.7
SMILES	CYP2C9 inhib	CYP2C9 act	CYP2C19 inh	CYP2C19 act	Pyk2 oligo antag
CCn1c(-c2ccco2)n[nH]c1=S	-7	1.1	9	0.9	-0.18
COc1cc(S(=O)(=O)N2CCN(Cc3ccc4c(c3)OCO4)CC2)c(C)cc1C	-2	1	32	0.7	.
O=C(O)CCCC(=O)NS(=O)(=O)c1ccc(Cl)cc1	12	0.9	-2	1	-0.17
O=C(CC(SCCO)c1ccc2c(c1)OCO2)c1cccs1 (stereo not drawn)	95*	0.1	100*	0	1.8
COc1ccc2cc(S(=O)(=O)N3CCCCC3)ccc2c1S(=O)(=O)N1CCCCC1	52*	0.5	25	0.8	-0.57
O=C(CN1C(=O)C2CC=CCC2C1=O)OCCN1C(=O)c2ccccc2C1=O (stereo not drawn)	11	0.9	12	0.9	0.52
COC(=O)C(O)(NC(=O)OCc1ccccc1)C(F)(F)F (stereo not drawn)	6	0.9	42	0.6	0.54
O=C(NCc1ccc2c(c1)OCO2)C1CCN(c2ncccn2)CC1	41	0.6	8	0.9	1.2
C=C(C)c1cccc(C(C)(C)NC(=O)Nc2ncccn2)c1	7	0.9	26	0.7	0.18
CCOC(=O)/C(C#N)=C(\N)C(C)C(=O)Nc1ccccn1 (stereo not drawn)	7	0.9	10	0.9	0.72
O=C(Oc1ccc2c(c1)OCO2)c1ccncc1	65*	0.3	82*	0.2	0.78
Cc1ccccc1OCc1nnc(SCC(=O)Nc2ccc3c(c2)OCO3)n1C	-56	1.6	76*	0.2	0.8
CC(=O)Cc1nsc(NC(=O)c2cccs2)n1	-4	1	-9	1.1	0.28
Cc1cccc2cc(COC(=O)C3CCCCC3)c(=O)[nH]c12	-2	1	10	0.9	0
COC(=O)c1cn(N(C)c2ncc(C(F)(F)F)cc2Cl)c(=O)c2ccccc12	100*	0	98*	0	-1
CS(=O)(=O)N1CCCC(C(=O)NCCN2CCC(Cc3ccccc3)CC2)C1 (stereo not drawn)	-7	1.1	64*	0.4	0.14
CC(=O)Nc1ccc(S(=O)(=O)NC2(C(F)(F)F)NC(=O)N(c3ccc(Cl)cc3)C2=O)cc1 (stereo not drawn)	22	0.8	1	1	0.12
Cc1ccc(CSCC(Nc2ccc(C(=O)O)cc2[N+](=O)[O-])C(=O)O)cc1 (stereo not drawn)	94*	0.1	-14	1.1	-0.09
COC(=O)CN(CCc1ccccc1)S(=O)(=O)c1ccc(OC)c(OC)c1	32	0.7	99*	0	-0.4
COc1ccc2[nH]c(=O)c(CN(C(=O)C3CCCO3)c3ccc(C)cc3)cc2c1 (stereo not drawn)	39	0.6	21	0.8	-0.23
Cc1cccc(Cn2cnc3c(NS(C)(=O)=O)c(C)c(C)cc32)c1	20	0.8	42	0.6	0.1
COc1ccc(NC(NC(=O)c2ccc(OC)cc2)C(Cl)(Cl)Cl)cc1 (stereo not drawn)	84*	0.2	66*	0.3	-1.2
COc1ccc(CNCCNC(=O)c2ccco2)c(OC)c1OC	-3	1	5	1	0.89
N#CC1=C(SCC(=O)Nc2cccc3cccnc23)NC(=O)C(C#N)C12CCCCC2 (stereo not drawn)	91*	0.1	78*	0.2	-1.8
CCCCn1c(C(C)NC(=O)c2cccs2)nc2ccccc21 (stereo not drawn)	44	0.6	22	0.8	2.4
SMILES	CYP2C9 inhib	CYP2C9 act	CYP2C19 inh	CYP2C19 act	Pyk2 oligo antag
CCOC(=O)c1nnc(-c2ccc(C)cc2)nc1Sc1cccc(Cl)c1	2	1	1	1	-1.1
COc1cc(C)ccc1NC(=O)c1ccc(S(=O)(=O)N2CCOCC2)cc1	-189	2.9*	-6	1.1	0.33
CCC(CC)C(=O)c1c[nH]c(C(=O)NCCCn2ccnc2)c1	92*	0.1	67*	0.3	0.08
COc1ccc(OC)c(NC(=O)CNC(=O)Cn2ccc3ccccc3c2=O)c1	39	0.6	12	0.9	.
O=C(c1cnn2c(C(F)(F)F)cc(-c3ccco3)nc12)N1CCc2ccccc2C1	76*	0.2	59*	0.4	2
O=S(=O)(NCCCN1CCN(c2ccccc2F)CC1)c1cccc2cccnc12	-135	2.3*	55*	0.4	.
CCCCN1C(=O)Cc2c1nc(N)c1c(N)nc(N(CCC)CCC)c(C#N)c21	42	0.6	-1	1	-3.6*
